Shown are actives, neighbours in structure and some others; about 0.28% of the full set was active somewhere.
hcGAS lum: Primary biochemical luminescence assay for human cyclic GMP-AMP synthase inhibitors. inhibition, % at 12.5 µM. 290,000 tested, 0.081% active. AID 1259398, 2018. recombinant h-cGAS, ATP depletion, Kinase-Glo luminescence. Q8N884;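 note: 0% = vehicle reaction and 100% = reaction without DNA for no activity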
mcGAS inh: cyclic GMP-AMP synthase inhibitors, mouse, primary biochemical chemiluminescence; recombinant cGAS, Kinase-Glo ATP depletion luminescence; inhibition, % at 12.5 µM; 160,000 tested, 0.15% active; AID 1259399, 2018;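 note: 0% = negative control wells and 100% = reference inhibitor with no enzyme activity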
Target sequence (Q8C6L5 whole entry, looked up): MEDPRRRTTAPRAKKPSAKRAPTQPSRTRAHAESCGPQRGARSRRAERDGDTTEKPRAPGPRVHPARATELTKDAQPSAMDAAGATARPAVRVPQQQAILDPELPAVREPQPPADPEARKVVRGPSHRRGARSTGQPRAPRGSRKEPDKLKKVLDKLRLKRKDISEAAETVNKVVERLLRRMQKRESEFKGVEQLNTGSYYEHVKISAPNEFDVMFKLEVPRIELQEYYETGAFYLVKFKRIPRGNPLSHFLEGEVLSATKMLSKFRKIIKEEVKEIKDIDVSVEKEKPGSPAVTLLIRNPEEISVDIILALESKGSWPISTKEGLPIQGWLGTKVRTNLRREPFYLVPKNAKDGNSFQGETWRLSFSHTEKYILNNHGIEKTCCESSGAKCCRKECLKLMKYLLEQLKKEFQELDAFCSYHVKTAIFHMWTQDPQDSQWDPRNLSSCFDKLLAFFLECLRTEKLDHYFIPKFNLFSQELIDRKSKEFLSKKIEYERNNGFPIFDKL
NPYLR7 ag: agonists of mosquito NPYLR7 receptor, primary screen, cell-based, Aedes aegypti, calcium fluorescence, mosquito biting behavior; activation, % at 10 µM; Aedes aegypti neuropeptide Y-like receptor 7 (NPYLR7); 270,000 tested, 0.15% active; HEK293T NPYLR7/Galpha15, GCaMP6s calcium fluorescence; AID 1259423, 2018; in the data active = activation above about 40%;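 note: 0% = vehicle and 100% = reference agonist at the receptor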
* hit, by the source's call. Cut-off read from the data, not from the text of the source, unless noted: active = inhibition above about 40%; inactive = the rest.

For Cc1cc(C)cc(N2C(=O)NC(=O)/C(=C\c3ccco3)C2=O)c1 the results were hcGAS lum 5.4, mcGAS inh 6.7 and NPYLR7 ag -7.9.
CC(=O)N1CN(C(C)=O)CN(C(C)=O)C1 was read as hcGAS lum -1.4 and NPYLR7 ag -5.4.
For CCOC(=O)[C@H]1CN(C(=O)COc2ccccc2)[C@]2(C)C(=O)N(C)c3ccccc3[C@H]12 the results were hcGAS lum 8.4, mcGAS inh -2.0 and NPYLR7 ag -2.4.
Screening CCc1[nH]c2c(CNC(=O)CN3CCCC3=O)cc(F)cc2c1C returned hcGAS lum -4.5, mcGAS inh -12.1 and NPYLR7 ag 7.8.
Cc1cc(-c2nnco2)ccc1NC1CN2CCC1CC2 (stereo unspecified) was read as hcGAS lum -4.7, mcGAS inh -11.9 and NPYLR7 ag -4.3.
N#Cc1c(O)c(Cl)c(Cl)c(C#N)c1Cl was read as hcGAS lum 30.5, mcGAS inh 54.8* and NPYLR7 ag 3.7.
Screening CCNC(=O)[C@H]1O[C@@H](n2cnc3c(N)ncnc32)C(O)[C@H]1O (stereo partly specified) returned hcGAS lum -1.3, mcGAS inh -2.7 and NPYLR7 ag 190.6*.
For CNC(=O)Oc1c(Br)cc2sc(=O)oc2c1Br the results were hcGAS lum -3.8, mcGAS inh 98.4* and NPYLR7 ag 5.3.
CCCCn1c(CN2CC=C(c3ccccc3)CC2)cnc1S(=O)(=O)CC was read as hcGAS lum -6.3, mcGAS inh -10.2 and NPYLR7 ag 5.7.
`O=C1C=C2C(=CCOC2O)O1` (stereo unspecified) gave hcGAS lum 88.2* and mcGAS inh 106.1*.
For COc1ccc(CC(=O)N2CCN(CC(OCc3ccc(C)cc3)c3cccc(OC)c3)CC2)cc1 (stereo unspecified) the results were hcGAS lum -4.3 and mcGAS inh -6.1.
COCCNC(=O)CN1C(=O)CSC(c2cccc(F)c2)c2c(C(C)(C)C)nn(C(C)(C)C)c21 (stereo unspecified) was read as hcGAS lum -6.0, mcGAS inh -4.5 and NPYLR7 ag 6.2.
Screening N#Cc1ccc(Cl)cc1NC(=O)c1cccn(Cc2ccc(F)cc2)c1=O returned hcGAS lum -7.5 and NPYLR7 ag 13.1.
`COC(=O)C1C2c3ccccc3OC1(C)N=c1s/c(=C\c3ccccc3OC)c(=O)n12` (stereo unspecified) gave hcGAS lum -8.6, mcGAS inh -6.4 and NPYLR7 ag 7.9.
Cc1ccccc1N1C(=O)/C(=C/c2ccco2)C(=O)NC1=S was read as hcGAS lum 41.2*, mcGAS inh 85.6* and NPYLR7 ag -1.8.
`O=C1NC(=O)C2=Cc3ccc(O)cc3OC2(O)N1` (stereo unspecified) gave hcGAS lum -1.4, mcGAS inh -2.5 and NPYLR7 ag 192.9*.
COCc1nc(-c2cccc(CN3CCN(C(=O)Cc4ccsc4)CC3)c2)no1 was read as hcGAS lum -1.7, mcGAS inh -1.2 and NPYLR7 ag -6.5.
Screening CC[C@@]1(O)C[C@H](O)c2c(cc3c(c2O)C(=O)c2c(O)ccc(O)c2C3=O)[C@H]1C(=O)OC returned hcGAS lum -6.0 and NPYLR7 ag -12.9.
For CC(=O)O.CC(=O)O.[Cd] the results were hcGAS lum 73.6* and NPYLR7 ag -9.2.
Screening C=CCn1c(O)c(C(C)=O)c(=O)[nH]c1=S returned hcGAS lum 6.3 and NPYLR7 ag 0.4.
For O=C1NC(=O)N(Cc2ccccc2)C(=O)/C1=C\c1ccco1 the results were hcGAS lum 35.1, mcGAS inh 43.8* and NPYLR7 ag -5.4.
COc1ccc(-n2nc(C(C)(C)C)c3c2N(CC(N)=O)C(=O)CSC3c2cccc(Cl)c2)cc1 (stereo unspecified) was read as hcGAS lum -7.2, mcGAS inh -7.4 and NPYLR7 ag -0.1.
For O=C1NC(=O)N(Cc2ccccc2)C(=O)C1=Cc1ccco1 the results were hcGAS lum -4.8 and NPYLR7 ag -6.4.
For C#CCN(C)S(=O)(=O)c1ccc(Cn2nc(C(=O)NCCOC)c3ccccc32)cc1 the results were hcGAS lum -6.8, mcGAS inh -4.9 and NPYLR7 ag 13.2.
Screening CC[C@@]1(O)C[C@H](O[C@H]2C[C@H](N(C)C)[C@H](O)[C@H](C)O2)c2c(cc3c(c2O)C(=O)c2c(O)ccc(O)c2C3=O)[C@H]1C(=O)OC returned hcGAS lum 43.7* and NPYLR7 ag 9.0.
Screening NC(=O)CN1CCCN(C(=O)Cc2ccc(F)c(Br)c2)CC1 returned hcGAS lum -7.8 and NPYLR7 ag 10.2.
CC[C@@]1(O)C[C@H](O[C@H]2C[C@H](N(C)C)[C@H](O)[C@H](C)O2)c2c(cc3c(c2O)C(=O)c2c(O)cccc2C3=O)[C@H]1C(=O)OC was read as hcGAS lum 71.9* and NPYLR7 ag 34.3.
For N#Cc1ccc(NC(=O)C2COc3ccccc3O2)cc1Cl (stereo unspecified) the results were hcGAS lum -17.3 and NPYLR7 ag 8.7.
CSc1ncc(C(=O)N2CCN3CCN(C)CC3C2)c(=O)[nH]1 (stereo unspecified) was read as hcGAS lum -4.4, mcGAS inh -8.9 and NPYLR7 ag 1.7.
COc1cc2c(cc1OC)C1(CCCC1)CNC2 was read as hcGAS lum -3.0, mcGAS inh -3.2 and NPYLR7 ag 7.9.

High-throughput results deposited in PubChem BioAssay by Fisher Drug Discovery Resource Center.
